CaV13 FRET inh – Disruptors of the CACNA1D IQ motif to Ca2+-dependent inactivation inhibitor domain association, primary screening, Förster resonance energy transfer in intact living …; HEK cells, CFP/YFP FRET ICDI-IQ, plate reader, 10 min; percent FRET-ratio fall versus neutral wells; inhibition, % at 12.3 µM; actives 0.098% (n = 340,000); AID 743397;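 active = mean replicate inhibition of at least 30% and at least 1% of replicates passing that level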;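 also: 0% = median of the neutral control wells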
ERp5 block – inhibitors of ERp5-driven insulin aggregation, primary screen, biochemical, turbidity, absorbance 650 nm, single point; AID 651711, 2012; inhibition, % at 9.99 µM; actives 0.05% (n = 350,000); 90 min; Protein disulfide-isomerase A6 (Homo sapiens), Q15084;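 active = mean replicate inhibition above about 25%, with every replicate also reaching it, limit read from the data, passing the limit was not always enough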
Target sequence (Q15084 whole entry, looked up): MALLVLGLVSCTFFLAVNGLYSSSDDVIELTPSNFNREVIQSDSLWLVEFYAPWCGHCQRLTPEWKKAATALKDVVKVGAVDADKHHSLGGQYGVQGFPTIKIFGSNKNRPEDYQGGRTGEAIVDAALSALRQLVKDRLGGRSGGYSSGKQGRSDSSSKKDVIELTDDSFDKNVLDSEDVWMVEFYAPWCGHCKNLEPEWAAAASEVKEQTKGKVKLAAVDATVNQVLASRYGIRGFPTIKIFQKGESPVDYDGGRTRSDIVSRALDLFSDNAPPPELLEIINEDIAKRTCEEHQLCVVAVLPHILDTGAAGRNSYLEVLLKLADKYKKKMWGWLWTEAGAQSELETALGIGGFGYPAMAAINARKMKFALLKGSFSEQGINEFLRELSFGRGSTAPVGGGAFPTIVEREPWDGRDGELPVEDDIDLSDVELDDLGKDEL
PDI inh – inhibitors of human PDI, primary screen, biochemical, turbidity, single point, plate reader; PDI insulin aggregation turbidity, A650, 90 min; Protein disulfide-isomerase (Homo sapiens), P07237; inhibition, % at 10 µM; actives 0.052% (n = 350,000);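 active = mean inhibition across replicates of 30% or more, whatever share of single replicates reach that level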
PvdQ acylase – P. aeruginosa PvdQ acylase inhibitors, primary screen, biochemical, fluorescence, plate reader and imaging, single point; PvdQ acylase [Pseudomonas aeruginosa LESB58]; purified PvdQ acylase; inhibition, % at 10 µM; actives 0.063% (n = 340,000); AID 488965, 2010; in the data active = inhibition above about 30%, passing the limit was not always enough;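 also: 0% = vehicle neutral wells and 100% = reference inhibitor wells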
* = called active by the depositor; . = not tested or not shown; ! = not confirmed by another sample. Rows were chosen to be rich in hits. Some 0.2% of all compounds tested hit in one or more screens of this group.

SMILES	CaV13 FRET inh	ERp5 block	PDI inh	PvdQ acylase
CCOC(=O)c1cc2c(=O)n3ccccc3nc2n(CCCOC)c1=NC(C)=O	-1	.	1	-9
CO[C@@H]1CN(C)C(=O)c2cc(NS(=O)(=O)c3ccc(C)cc3)ccc2OC[C@@H](C)N(Cc2nccs2)C[C@H]1C	.	-6	.	.
O=C(Nc1ccc(F)cc1)N1CC(=O)N2[C@H](CO)[C@H](c3ccc(C#Cc4cccnc4)cc3)[C@H]2C1	.	-1	.	.
O=C(NCC[C@@H]1CC[C@H](NC(=O)c2cnccn2)[C@H](CO)O1)Nc1ccc(Cl)cc1	.	-7	.	.
CCCNC(=O)C[C@@H]1C[C@H]2c3cc(NS(C)(=O)=O)ccc3O[C@H]2[C@@H](CO)O1	.	56*	.	.
C[C@H](CO)N1C[C@H](C)[C@H](CN(C)C(=O)Nc2ccc3c(c2)OCO3)Oc2ccc(NS(=O)(=O)c3ccccc3)cc2C1=O	.	2	.	.
O=C(/C=C/c1ccc(O)c([N+](=O)[O-])c1)c1ccc2ccccc2c1	-4	1	4	4
Cc1ccccc1NC(=O)COC(=O)CCc1nc2ccccc2c(=O)[nH]1	-6	3	-5	-13
Cc1cc(C)nc(N(C#N)Cc2ccccc2)n1	-5	.	-1	38*
COc1ccccc1N1CCN(C(=O)c2ccc(Br)o2)CC1	-3	0	-16	9
C[C@H]1CN([C@@H](C)CO)C(=O)Cc2cc(NC(=O)Nc3ccc(F)cc3)ccc2O[C@@H]1CN(C)Cc1ccc(C(F)(F)F)cc1	.	-6	.	.
Cc1cnc(NC2=NCCC2)s1	4	3	38*	-5
CCC[C@@H](CN1CCC[C@H]1CN1C(N)=NC[C@H]1CC(C)C)N1C[C@@H]([C@H](C)CC)N(CCCC2CCCC2)C1=N	-3	27*	-69	-4
C[C@H]1CN([C@@H](C)CO)C(=O)c2cc(NS(=O)(=O)c3cn(C)cn3)ccc2O[C@@H]1CN(C)C(=O)Nc1ccccc1	.	13	.	.
CCOC(=O)C1CCN(c2ccc([N+](=O)[O-])cc2)CC1	-16	3	12	37*
CC(C)Sc1nnc([C@H](Cc2c[nH]c3ccccc23)NC(=O)OC(C)(C)C)o1	-5	.	44*	-13
CO[C@@H]1CN(C)C(=O)c2cc(NC(=O)C3CCCC3)ccc2OC[C@@H](C)N(C(=O)c2ccccc2)C[C@H]1C	.	-2	.	.
CC(C)C(NC(=O)c1ccc(F)cc1)C(=O)N1CCOCC1 (centres undefined)	-2	27*	-7	-3
COc1ccc(C(=O)Nc2cc(C)on2)cc1	-6	.	1	23
CCC(Sc1nc(N)c(NC(=O)c2ccc(OC)cc2)c(=O)[nH]1)C(=O)O (centres undefined)	67*	3	-9	-8
CC(C)C#Cc1ccc2c(c1)O[C@@H](CN(C)C(=O)C1CC1)[C@@H](C)CN([C@@H](C)CO)S2(=O)=O	.	61*	.	.
O=C1O[C@@H](Cc2ccccc2)[C@H]2[C@@H]3C=CCCC=C3CN2C12CCCC2	.	1	.	.
O=[N+]([O-])c1ccc(N2CCN(c3ccccc3)CC2)nc1	-18	0	-1	1
COc1ccc(S(=O)(=O)NCC(c2ccc(F)cc2)N2CCOCC2)cc1Br (centres undefined)	-6	-1	31*	11
Cc1ccc(S(=O)(=O)NCCC(C)C)cc1[N+](=O)[O-]	-18	-5	16	53*
SMILES	CaV13 FRET inh	ERp5 block	PDI inh	PvdQ acylase
COc1ccccc1N1CCN(C2CCC(C)CC2)CC1 (centres undefined)	50*	-1	5	-18
CO[C@@H]1CN(C)C(=O)c2ccc(NC(=O)C3CC3)cc2OC[C@@H](C)N(CCc2ccccc2)C[C@@H]1C	.	-1	.	.
CCC(=O)NCCCNc1nc2c(C)cccc2cc1C#N	46*	5	-10	-7
Cc1cc(C)nc(N(C#N)Cc2ccc([N+](=O)[O-])cc2)n1	-3	1	7	49*
O=C(O)C1=CC[C@@H](c2ccc(Cl)cc2)N(S(=O)(=O)c2ccc(Cl)cc2)[C@H]1c1ccc(F)cc1	39*	0	0	-8
CCOC(=O)c1ccc(Nc2ncnc3ccc(C)cc23)cc1	.	.	-15	-10
C[C@@H]1CCCCO[C@H](CN(C)C(=O)Cc2ccccc2)[C@@H](C)CN([C@@H](C)CO)C(=O)c2cc(NC(=O)CCCN(C)C)ccc2O1	.	1	.	.
COc1ccc(Oc2ccc(/C=C/C(=O)c3ccc(O)cc3)cc2[N+](=O)[O-])cc1	-2	-48	99*	-2
CN1C(=O)c2cc(NC(=O)Nc3cccc(Cl)c3)ccc2OC[C@@H]2O[C@H](CC(=O)O)CC[C@H]21	.	0	.	.
O=[N+]([O-])c1ccc(N2CCCCC2)cc1	-16	-1	0	48*
O=C1C(Cl)=C(N2CCC(C(=O)O)CC2)C(=O)c2ccccc21	.	.	4	4
COCCNC(=O)C[C@H]1C[C@@H]2c3cc(NS(C)(=O)=O)ccc3O[C@@H]2[C@H](CO)O1	.	-2	.	.
Cc1noc(C)c1NC(=O)N(C)C[C@H]1Oc2ccc(NC(=O)c3ccncc3)cc2C(=O)N([C@H](C)CO)C[C@@H]1C	-3	28*!	12	-13
C[C@@H]1CN([C@H](C)CO)C(=O)c2cc(C#CCN(C)C)cnc2O[C@H]1CN(C)Cc1cccc(F)c1	.	57*	.	.
COc1ccc(N=C2S/C(=C\c3ccc(OCC(=O)O)cc3)C(=O)N2CCc2c[nH]c3ccccc23)cc1	-6	31*	-1	-10
O=C(CCCN1C(=O)CSc2ncccc21)N1CCN(Cc2ccccc2)CC1	37*	4	14	-6
COc1ccc(NC(=O)N(C)C[C@@H]2Oc3ccc(NS(=O)(=O)c4ccccc4)cc3CC(=O)N([C@H](C)CO)C[C@@H]2C)cc1	.	-7	.	.
CN(C)C(=O)C[C@@H]1C[C@@H]2c3cc(NS(C)(=O)=O)ccc3O[C@@H]2[C@H](CO)O1	.	77*	.	.
COc1ccc(Cc2nnc(SCC(=O)NC3(C#N)CCCCC3)n2N)cc1	-5	25*	9	20
COc1ccc(C[C@@H]2OC3(C=CC(=O)C=C3)O[C@H]2Cc2ccc(OC)cc2)cc1	.	.	67*	-2
N#C[C@@H]1[C@H](c2ccc(-c3ccccc3F)cc2)[C@@H](CO)N1C(=O)Cc1ccccc1	.	6	.	.
CCOc1ccc(Nc2ncnc3ccc([N+](=O)[O-])cc23)cc1	-4	4	-3	86*
OCCNc1nc2ccccc2nc1NCCO	-19	-5	-5	-1
O=C(NC1CCCCCCC1)c1cc([N+](=O)[O-])ccc1Cl	9	-1	2	42*

Assay outcomes deposited in PubChem by Broad Institute.
